According to PubChem BioAssay (NCATS):
“And” between values parts separate entries of the source, which are not always exact repeats. Equal values may be shown once. The source made the active and inactive calls. The rule behind the calls is not given here.

What was measured:
[1] = Immunotoxin (HA22) sensitization/mitigation study. Vehicle arm (PBS) (AID 1159510)
[2] = Immunotoxin (SS1P) sensitization/mitigation study. Vehicle arm (DMEM) (AID 1159513)
Potency is the fitted concentration of half-maximal effect.

| Compound | Potency [1] | Potency [2] |
| --- | --- | --- |
| CCCn1c(=O)c2[nH]c(C34CC5CC3C[C@@H](C5)C4)nc2n(CCC)c1=O | 16.6 µM (active) |  |
| CC(O)=C(C#N)C(=O)Nc1ccc(C(F)(F)F)cc1 | 16.6 µM (active) |  |
| CCC1(O)CC2CN(CCc3c([nH]c4ccccc34)[C@@](C(=O)OC)(c3cc4c(cc3OC)N(C=O)[C@H]3[C@](O)(C(=O)OC)[C@H](OC(C)=O)[C@]5(CC)C=CCN6CC[C@]43[C@@H]65)C2)C1 (stereo partly specified) | 0.0017 µM (active) | 3.3 nM (active) |
| CO[C@H]1C=CC=C(C)C(=O)NC2=CC(=O)C(NCCN(C)C)=C(C[C@@H](C)C[C@H](OC)[C@@H](O)[C@@H](C)C=C(C)[C@@H]1OC(N)=O)C2=O | 0.0059 µM (active) | 3320 nM (active) |
| CCCCc1ccc(NS(=O)(=O)c2ccc(C)c(C(=O)N3CCN(c4cccc(C)c4C)CC3)c2)cc1 | 20.9 µM (active) | 23500 nM (active) |
| NC(=O)c1c(OCc2c(F)cc(Br)cc2F)nsc1NC(=O)NCCCCN1CCCC1 | 23.5 µM (active) |  |
| CCOc1cc2ncc(C#N)c(Nc3ccc(OCc4ccccn4)c(Cl)c3)c2cc1NC(=O)/C=C/CN(C)C | 4.69 µM (active) | 935 nM (active) |
| C[C@@H]1C[C@H]2[C@@H]3CCC4=CC(=O)C=C[C@]4(C)C3(F)[C@@H](O)C[C@]2(C)[C@@]1(O)C(=O)CO (stereo partly specified) | 0.059 µM (active) | inactive |
| CC(C)c1onc(-c2c(Cl)cccc2Cl)c1COc1ccc(/C=C/c2cccc(C(=O)O)c2)c(Cl)c1 | 3.32 µM (active) |  |
| O=C(NCCCNc1nc(Nc2cccc(NC(=O)N3CCCC3)c2)ncc1I)c1cccs1 | 11.8 µM (active) and 3.32 µM (active) | 20.9 µM (active) and 23.5 µM (active) |
